Measured values: PubChem BioAssay
The source made the active and inactive calls.

Legend:
[1] = optical density shifts of acrAB sulA E. coli – strain DRC41, OD650, 48 h, E. coli filamentation inducer project, primary screen (AID 1152); conditions: higher = more signal, called active from +8 up or from −8 down;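 also: E. coli MC1000 strain DRC41 lacking acrAB efflux pump and sulA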
[2] = probe aLefty1 binding on compound microarray – biochemical, small-molecule microarray, 635/667 nm fluorescence, primary screen (AID 1153); conditions: higher = more signal;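 also: score merges spot fluorescence with signal-to-noise ratio from the scanned slide images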
[3] = plasmodial surface anion channel blockers, osmotic lysis – cell-based, P. falciparum Indochina, OD700, 1 h, primary screen (AID 1154); conditions: P. falciparum Indochina infected RBC osmotic lysis, higher = more signal, called active from +8 up or from −8 down
[4] = plasmodial surface anion channel blockers, osmotic lysis – cell-based, P. falciparum Indochina, OD700, 2 h, primary screen (AID 1155);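 also: lysis reports solute entry through the parasite surface anion channel PSAC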; conditions: P. falciparum Indochina infected erythrocytes, higher = more signal, called active from +8 up or from −8 down
[5] = changes in parasitized red cell lysis, either direction – P. falciparum Indochina, OD700, 3 h, PSAC antagonist project, primary screen (AID 1156); conditions: P. falciparum-infected erythrocytes, osmotic lysis, higher = more signal, called active from +8 up or from −8 down
[6] = plasmodial surface anion channel blockers, osmotic lysis – cell-based, P. falciparum Indochina, OD700, 18 h, primary screen (AID 1157); conditions: P. falciparum Indochina infected erythrocytes, osmotic lysis OD700, 18 h; higher = more signal, called active from +8 up or from −8 down
[7] = S6 kinase pathway phospho-S6 level changes – cell-based, A549, cytoblot, luminescence, serum-stimulated, primary screen (AID 1158); conditions: 5 h, higher = more signal;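 also: serum-stimulated A549 lung adenocarcinoma cells; signal is phosphorylated S6 detected by cytoblot immunostaining with HRP secondary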
[8] = biological target: NADPH oxidase 2 (Homo sapiens) (UniProt P04839); assay: compounds shifting NOX2 Amplex Red fluorescence – cell-based, HEK293-NOX2, PMA-stimulated, NOX inhibitor project, primary screen (AID 1159); conditions: 45 min, higher = more signal, called active from +8 up or from −8 down; also: test concentration not given here
Sequence of NADPH oxidase 2 (Homo sapiens) (P04839 whole entry, looked up): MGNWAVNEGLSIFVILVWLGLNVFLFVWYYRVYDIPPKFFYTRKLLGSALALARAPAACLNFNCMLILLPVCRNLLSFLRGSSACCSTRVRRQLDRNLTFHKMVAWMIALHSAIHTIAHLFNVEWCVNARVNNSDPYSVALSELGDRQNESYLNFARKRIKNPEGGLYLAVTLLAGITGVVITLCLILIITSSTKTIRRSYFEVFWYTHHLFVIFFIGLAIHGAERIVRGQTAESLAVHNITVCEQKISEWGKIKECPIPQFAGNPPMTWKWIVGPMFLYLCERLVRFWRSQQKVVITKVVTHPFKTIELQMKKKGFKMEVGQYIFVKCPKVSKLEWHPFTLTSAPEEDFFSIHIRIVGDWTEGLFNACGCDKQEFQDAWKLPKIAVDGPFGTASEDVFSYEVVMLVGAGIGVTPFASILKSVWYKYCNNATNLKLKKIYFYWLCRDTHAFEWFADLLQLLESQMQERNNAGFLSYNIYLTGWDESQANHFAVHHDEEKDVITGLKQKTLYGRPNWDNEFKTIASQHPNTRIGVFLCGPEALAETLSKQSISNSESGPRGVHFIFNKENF

[9] = biological target: NADPH oxidase 4 (Homo sapiens) (UniProt Q9NPH5); assay: compounds shifting NOX4 Amplex Red fluorescence – cell-based, HEK293-NOX4, tetracycline-induced, NOX inhibitor project, primary screen (AID 1160); conditions: HEK293-NOX4, Amplex Red H2O2 fluorescence, 45 min; higher = more signal, called active from +8 up or from −8 down
Sequence of NADPH oxidase 4 (Homo sapiens) (Q9NPH5 whole entry, looked up): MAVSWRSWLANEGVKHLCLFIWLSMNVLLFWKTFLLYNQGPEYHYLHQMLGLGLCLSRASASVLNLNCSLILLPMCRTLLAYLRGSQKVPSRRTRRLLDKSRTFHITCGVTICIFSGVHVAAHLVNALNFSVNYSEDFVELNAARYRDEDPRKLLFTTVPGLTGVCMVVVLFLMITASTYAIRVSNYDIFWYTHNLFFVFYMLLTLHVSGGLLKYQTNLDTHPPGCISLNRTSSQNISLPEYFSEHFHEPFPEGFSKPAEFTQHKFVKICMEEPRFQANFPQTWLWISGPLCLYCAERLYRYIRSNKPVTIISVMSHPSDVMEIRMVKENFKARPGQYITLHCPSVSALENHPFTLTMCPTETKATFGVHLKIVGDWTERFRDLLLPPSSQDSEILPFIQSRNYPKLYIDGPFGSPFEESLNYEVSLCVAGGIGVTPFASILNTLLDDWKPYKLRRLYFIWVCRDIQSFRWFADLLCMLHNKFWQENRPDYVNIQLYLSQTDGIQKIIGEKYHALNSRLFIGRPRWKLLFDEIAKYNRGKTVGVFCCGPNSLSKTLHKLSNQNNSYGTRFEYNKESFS

[10] = biological target: NADPH oxidase 5 (Homo sapiens) (UniProt Q96PH1); assay: compounds shifting NOX5 Amplex Red fluorescence – cell-based, HEK293-NOX5, NOX inhibitor project, primary screen (AID 1161); conditions: HEK293-NOX5, ionomycin, 45 min, higher = more signal
Sequence of NADPH oxidase 5 (Homo sapiens) (Q96PH1 whole entry, looked up): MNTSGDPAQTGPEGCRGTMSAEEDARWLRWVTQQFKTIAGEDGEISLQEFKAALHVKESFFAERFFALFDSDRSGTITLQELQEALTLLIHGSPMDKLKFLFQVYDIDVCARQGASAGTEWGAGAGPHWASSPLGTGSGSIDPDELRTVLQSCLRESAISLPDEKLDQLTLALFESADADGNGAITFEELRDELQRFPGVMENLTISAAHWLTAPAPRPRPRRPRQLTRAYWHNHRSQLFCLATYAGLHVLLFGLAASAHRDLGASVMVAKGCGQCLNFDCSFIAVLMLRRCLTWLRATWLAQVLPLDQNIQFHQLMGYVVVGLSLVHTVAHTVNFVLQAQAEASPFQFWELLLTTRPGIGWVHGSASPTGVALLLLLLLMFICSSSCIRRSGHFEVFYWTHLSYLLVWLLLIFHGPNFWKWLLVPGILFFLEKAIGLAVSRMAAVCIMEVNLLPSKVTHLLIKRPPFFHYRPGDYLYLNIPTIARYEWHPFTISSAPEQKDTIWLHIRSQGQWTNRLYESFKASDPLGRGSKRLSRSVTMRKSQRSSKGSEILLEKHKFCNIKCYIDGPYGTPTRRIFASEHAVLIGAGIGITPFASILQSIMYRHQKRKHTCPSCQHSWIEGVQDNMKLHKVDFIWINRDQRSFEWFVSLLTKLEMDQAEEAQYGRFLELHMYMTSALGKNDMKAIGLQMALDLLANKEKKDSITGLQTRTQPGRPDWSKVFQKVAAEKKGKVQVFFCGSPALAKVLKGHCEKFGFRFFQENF

[11] = compound effects on lung adenocarcinoma cell viability – A549, calcein-AM fluorescence, 48 h, basal, profiling panel (AID 1162); conditions: higher = more signal; also: test concentration not given here
[12] = compound effects on differentiated 3T3-L1 adipocyte viability – cell-based, 3T3-L1 adipocytes, calcein-AM fluorescence, 48 h, basal, profiling panel (AID 1163); conditions: 3T3-L1 adipocytes viability, higher = more signal; also: test concentration not given here
[13] = compound effects on hepatocellular carcinoma cell viability – HepG2, calcein-AM fluorescence, 48 h, basal, profiling panel (AID 1164); conditions: higher = more signal; also: test concentration not given here
[14] = compound effects on multiple myeloma cell viability – MM1S, calcein-AM fluorescence, 48 h, basal, profiling panel (AID 1165); conditions: higher = more signal; also: test concentration not given here
[15] = calcein-AM signal in unstimulated myeloma cells – cell-based, calcein-AM fluorescence, 48 h, PK04 Diversity Set, profiling panel (AID 1166); conditions: RPMI8226 myeloma viability, higher = more signal;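 also: cells grown under basal conditions without added stimulus; test concentration not given here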
[16] = JC-1 mitochondrial signal, unstimulated HepG2 cells – cell-based, JC-1 fluorescence, 24 h, 100 nL compound, profiling panel (AID 1167); conditions: HepG2 mitochondrial potential, higher = more signal; also: test concentration not given here
[17] = JC-1 mitochondrial signal, unstimulated adipocytes – cell-based, JC-1 fluorescence, 3T3-L1 adipocytes, 24 h, 100 nL compound, profiling panel (AID 1168); conditions: JC-1 mitochondrial fluorescence, higher = more signal, called active from +8 up or from −8 down; also: test concentration not given here
[18] = JC-1 mitochondrial signal, unstimulated myeloma cells – cell-based, JC-1 fluorescence, RPMI8226, 24 h, 100 nL compound, profiling panel (AID 1169); conditions: JC-1 mitochondrial potential fluorescence, higher = more signal; also: test concentration not given here
[19] = JC-1 mitochondrial signal, unstimulated MM1S myeloma – cell-based, JC-1 fluorescence, 24 h, 100 nL compound, profiling panel (AID 1170); conditions: MM1S mitochondrial potential, higher = more signal; also: test concentration not given here
[20] = resazurin metabolic signal in A549 cells – cell-based, resazurin fluorescence, 24 h, PK04 Diversity Set, profiling panel (AID 1171); conditions: A549 viability, higher = more signal, called active from +8 up or from −8 down; also: test concentration not given here

## CC/C=C/C(=O)N(C[C@@H]1CCCO1)[C@@H]1CC(C(=O)NCCO)=C[C@H](Oc2c(I)cc(CO)cc2OC)[C@H]1O
[1]
  z-score: 1.24 (inactive)
[2]
  composite z-score: 0.135
[3]
  z-score: 1.05 (inactive)
[4]
  z-score: -0.433 (inactive)
[5]
  z-score: 1.31 (inactive)
[6]
  z-score: -1.48 (inactive)
[7]
  z-score: 1.98
[8]
  z-score: -0.425 (inactive)
[9]
  z-score: 1.5 (inactive)
[10]
  z-score: 1.2
[11]
  z-score: 1.65
[12]
  z-score: 0.407
[13]
  z-score: 0.362
[14]
  z-score: 0.0808
[15]
  z-score: 0.587
[16]
  z-score: 2.48
[17]
  z-score: 1.32 (inactive)
[18]
  z-score: -0.0319
[19]
  z-score: 0.265
[20]
  z-score: 1.07 (inactive)

## COCCOC(=O)N1C(=O)[C@@]2(c3cc(C#CCNC(N)=O)ccc31)[C@H](c1ccccc1OCCO)N1[C@H](c3ccccc3)[C@H](c3ccccc3)OC(=O)[C@H]1[C@@H]2C(=O)NC[C@H](O)c1ccccc1
[1]
  z-score: 0.369 (inactive)
[2]
  composite z-score: 0.346
[3]
  z-score: 2.18 (inactive)
[4]
  z-score: 0.758 (inactive)
[5]
  z-score: 0.299 (inactive)
[6]
  z-score: 0.751 (inactive)
[7]
  z-score: -0.209
[8]
  z-score: 1.02 (inactive)
[9]
  z-score: 1.17 (inactive)
[10]
  z-score: 0.219
[11]
  z-score: -0.991
[12]
  z-score: -0.574
[13]
  z-score: 0.0681
[14]
  z-score: -0.344
[15]
  z-score: 0.941
[16]
  z-score: -1.64
[17]
  z-score: 0.392 (inactive)
[18]
  z-score: -0.305
[19]
  z-score: -0.803
[20]
  z-score: 0.868 (inactive)

## CCCNC(=O)[C@@H]1c2ccccc2C(=O)N(Cc2cc(F)cc(C(F)(F)F)c2)[C@H]1c1ccc(CO)cc1
[1]
  z-score: 1.86 (inactive)
[2]
  composite z-score: 0.251
[3]
  z-score: 2.1 (inactive)
[4]
  z-score: -0.314 (inactive)
[5]
  z-score: 0.064 (inactive)
[6]
  z-score: -0.73 (inactive)
[7]
  z-score: 1.74
[8]
  z-score: 1.2 (inactive)
[9]
  z-score: 0.609 (inactive)
[10]
  z-score: 0.676
[11]
  z-score: 1.68
[12]
  z-score: 1.18
[13]
  z-score: -0.0223
[14]
  z-score: 0.168
[15]
  z-score: 0.563
[16]
  z-score: 2.07
[17]
  z-score: -0.31 (inactive)
[18]
  z-score: 0.693
[19]
  z-score: 0.607
[20]
  z-score: 1.54 (inactive)

## C=C(C)[C@@H]1CC=C(C(O)C2C=CC3C(=O)NC(=O)C3N2Nc2ccccn2)CC1 (stereo not given in full)
[1]
  z-score: -1.56 (inactive)
[2]
  composite z-score: 0.497
[3]
  z-score: 0.671 (inactive)
[4]
  z-score: 0.613 (inactive)
[5]
  z-score: 0.0385 (inactive)
[6]
  z-score: 0.876 (inactive)
[7]
  z-score: -1.11
[8]
  z-score: -1.02 (inactive)
[9]
  z-score: -2.89 (inactive)
[10]
  z-score: -2.69
[11]
  z-score: -0.592
[12]
  z-score: -1.11
[13]
  z-score: -0.914
[14]
  z-score: 0.0217
[15]
  z-score: -0.97
[16]
  z-score: -1.66
[17]
  z-score: 0.344 (inactive)
[18]
  z-score: 0.921
[19]
  z-score: -0.0607
[20]
  z-score: -0.981 (inactive)

## O=C/C=C/c1ccccc1Cl
[1]
  z-score: 2.11 (inactive)
[2]
  composite z-score: -0.191
[3]
  z-score: 0.159 (inactive)
[4]
  z-score: 0.282 (inactive)
[5]
  z-score: -2.03 (inactive)
[6]
  z-score: 0.206 (inactive)
[7]
  z-score: 1.11
[8]
  z-score: -0.129 (inactive)
[9]
  z-score: -0.729 (inactive)
[10]
  z-score: 1.38
[11]
  z-score: 1.23
[12]
  z-score: 0.556
[13]
  z-score: 1.03
[14]
  z-score: -0.882
[15]
  z-score: 0.895
[16]
  z-score: 1.74
[17]
  z-score: 0.603 (inactive)
[18]
  z-score: 0.562
[19]
  z-score: 1.09
[20]
  z-score: 0.807 (inactive)
